The text below walks through data of PubChem BioAssay.

The nature of the assay: probe aLefty1 binding on compound microarray – biochemical, small-molecule microarray, 635/667 nm fluorescence, primary screen (AID 1153).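 Also: score merges spot fluorescence with signal-to-noise ratio from the scanned slide images.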 Conditions: higher = more signal.
The molecule `C=CC[C@@]12N=C(c3ccc(OCCCO)cc3)O[C@@H]1c1ccccc1N(CCS(=O)(=O)c1ccccc1)C2=O` yielded a composite z-score of 0.199.

With `CN(C)CCCNC(=O)[C@@]1(C)c2ccccc2C(=O)N(Cc2cc(C(F)(F)F)cc(C(F)(F)F)c2)[C@H]1c1ccc(CO)cc1`, the composite z-score was -0.147.

On to `CC(C)NC(=O)[C@@]1(C)c2ccccc2C(=O)N(C(C)C)[C@H]1c1ccc(CO)cc1`, for which the composite z-score was -0.0699.

`O=C(N1CCCCC1)[C@@]1(Cc2ccccc2)COC(c2ccc(OCCCO)cc2)=N1` registered a composite z-score of 0.461.

As to `O=C1C[C@@](C(=O)NCC(F)(F)F)(c2ccc([N+](=O)[O-])cc2)[C@@H](c2ccc(CO)cc2)N1C1CCCCC1`, the composite z-score was determined as 0.517. For `O=C1c2ccccc2[C@](Cc2ccccc2I)(C(=O)NCc2ccccc2)[C@H](c2ccc(CO)cc2)N1C1CCCCC1` the value was 0.254.

On to `C=CC[C@@]1(C(=O)N2CCCCC2)N=C(c2ccc(OCCCO)cc2)O[C@@H]1c1ccccc1`, for which the composite z-score worked out at 0.683.

Turning to `C=CCOC(=O)[C@@H]1[C@H]2C(=O)O[C@H](c3ccccc3)[C@H](c3ccccc3)N2[C@H](c2ccc(OCCOC(=O)[C@H]3C[C@H]4C(=O)N[C@@H](CCCC[N+](C)(C)C)C(=O)N4[C@H]3c3ccc(O)cc3)cc2)[C@@]12C(=O)Nc1ccc(I)cc12`, the composite z-score turned out to be 0.113. In the case of `C[C@H]1ON(c2ccc(C(=O)OC(C)(C)C)cc2)[C@@H](c2ccc(O)cc2)[C@@H]1C(=O)N1C(=O)OC[C@@H]1c1ccccc1` it was -0.0023; in that of `Cc1c(NC(=O)/C(C#N)=C/C=C/c2ccccc2[N+](=O)[O-])c(=O)n(-c2ccccc2)n1C`, -0.184; in that of `CC(C)(C)OC(=O)CC[C@]1(C(=O)NCCN2CCOCC2)N=C(c2ccc(OCCCO)cc2)O[C@H]1c1ccccc1N=[N+]=[N-]`, 0.591.

As for `CCOC(=O)[C@H]1C/C=C/C[C@H](C(=O)OCC)C(=O)O[C@H]2[C@@H](OC)O[C@H](CO)[C@@H](OC(=O)Nc3ccc(OC)cc3)[C@@H]2OC1=O`, the composite z-score stood at 0.104. For `O=C1NC(=O)C2C1C=CC(C(O)c1c(F)cccc1Cl)N2Nc1ccccn1` (stereo not given), the composite z-score worked out at 0.245. In the case of `COc1ccc([Si](C)(C)[C@@H]2[C@@H](CCO)O[C@]3(C(=O)N(Cc4cccc(N5C(=O)c6ccccc6Oc6ccccc65)c4)c4ccccc43)[C@H]2C)cc1` it was 0.0355. For `Cc1ccc(S[C@]2(C(=O)NCc3ccccc3)CC(=O)N(C(C)C)[C@@H]2c2ccc(CO)cc2I)cc1` the value was 0.33; for `CC(C)CCC[C@@H](C)[C@H]1CC[C@@]2(C)C3=C(CC[C@]12C)[C@@]1(C)CC[C@H](OC(=O)c2ccc(Br)cc2)C(C)(C)C1CC3` (stereo not given in full), -0.0559; for `NC(=O)N1C(=O)C2C(C1=O)C1C=C(c3ccc(CO)cc3)C2C(C2CC2)N1Cc1sc2ccccc2c1Cl` (stereo not given), 0.317. For `C=CCN1C(=O)[C@@]2(O[C@@H](CCn3cc([C@H](O)c4ccccc4)nn3)[C@H]([Si](C)(C)c3ccc(OC)cc3)[C@H]2C)c2ccccc21` the value was 0.276; for `CC1CC/C=C\[C@H]2OC34C=CCN(CCN5CCOCC5)C(=O)[C@H]3N(CCO)C(=O)[C@@H]4C2C(=O)O1` (stereo not given in full), 0.213. `C=CCOC(=O)[C@H]1[C@@H]2C(=O)O[C@@H](c3ccccc3)[C@@H](c3ccccc3)N2[C@@H](c2ccc(OCCOC(=O)[C@H]3C[C@H]4C(=O)N[C@@H](Cc5ccccc5)C(=O)N4[C@H]3c3ccc(O)cc3)cc2)[C@]12C(=O)Nc1ccc(I)cc12`: the composite z-score is -0.0162. In the case of `COc1ccc(C#Cc2ccc3c(c2)[C@]2(C(=O)N3)[C@H](C(=O)N3CCc4cc(OC)c(OC)cc4C3)[C@H]3C(=O)O[C@H](c4ccccc4)[C@H](c4ccccc4)N3[C@@H]2c2ccc(O)cc2)cc1` it was 0.0839. Take `O=C1O[C@@H](c2ccccc2)[C@@H](c2ccccc2)N2[C@@H](c3ccccc3OCCO)[C@]3(C(=O)Nc4ccccc43)[C@@H](C(=O)NC[C@H](O)c3ccccc3)[C@H]12`: the composite z-score was 0.0112. In the case of `C[C@]1(C(=O)NC2CC2)c2ccccc2C(=O)N(Cc2ccc(OC(F)(F)F)cc2)[C@H]1c1ccc(CO)cc1` it was -0.0186; in that of `NC(=O)NCC#Cc1ccc2c(c1)[C@]1(C(=O)N2)[C@H](C(=O)Nc2nc3ccccc3s2)[C@H]2C(=O)O[C@H](c3ccccc3)[C@H](c3ccccc3)N2[C@@H]1c1ccc(O)cc1`, 0.315.

`COc1ccc(CCNC(=O)[C@@]2(Sc3ccc(C)cc3)CC(=O)N(Cc3cc(C(F)(F)F)cc(C(F)(F)F)c3)[C@@H]2c2ccc(CO)cc2I)cc1` gave a composite z-score of 0.0509.
